Measurements taken from PubChem BioAssay AID1069 (NMMLSC, 2008).
Values without a mark were called inactive. Activity calls are given as the source filed them.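 The calls were made as follows: active = high combined rank on largest and smallest cell-count-weighted shift across three tests, rank score above 45, floors 50 and 25 (some results past the limit were not filed as active); inactive = the rest.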

Experiment: activators of LNCaP cell differentiation, retest, confirmation, side scatter shift, flow cytometry (AID 1069);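 also: LNCaP human prostate cancer cells in low-serum medium with charcoal-stripped FBS; percent of cells with raised granularity gated so DMSO controls show 10%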
Conditions: 4 d, at 100 µM, stronger effect = higher value

With O=C(NCCCN1CCN(c2cccc(Cl)c2)CC1)c1cccc(N2CCCC2=O)c1 the side scatter shift was 50.5% (active).
In the case of Cc1oc(-c2ccc(Cl)cc2)nc1CN1CCC(C(=O)N2CCN(Cc3ccccc3)CC2)CC1, the side scatter shift is reported as 33.3% (active).
In the case of O=C(Cn1cc2c(n1)CCCC2)NCCCN1CCN(c2ccccc2F)CC1, the side scatter shift is reported as 56.4% (active).

Going from Nc1ccccc1NC(=O)c1ccccc1N to CCOC(=O)Cn1nc(-c2ccc(Cl)cc2)cc1N, the side scatter shift rises from 5.9% to 11.4%.

Compared with CC(C)(C)c1ccc(C(O)CCCN2CCC(C(O)(c3ccccc3)c3ccccc3)CC2)cc1 (stereo unspecified), Cc1oc(-c2ccccc2F)nc1CN1CCC(C(=O)NCc2ccco2)CC1 is higher in side scatter shift: 16.7% for the first, 23.3% for the second.

Going from Cc1ccc(NC(=O)CCNS(=O)(=O)c2ccc3c(c2)oc(=O)n3C)c(C)c1 to Cc1ccc(Cn2c(C(=O)NCCCN3CCOCC3)cc3sccc32)cc1, the side scatter shift rises from 1.7% to 20.1%.

Compared with CCCS(=O)(=O)N1CCCC(C(=O)NCCCN2CCN(c3cccc(Cl)c3)CC2)C1 (stereo unspecified), Cc1ccccc1-c1nc(CN2CCC(C(=O)NCCCN3CCCC3)CC2)c(C)o1 is higher in side scatter shift: 17% for the first, 40% for the second.

Going from O=C(Cc1ccc(-n2cccc2)cc1)NCc1cccs1 to CCCCC(=O)NCCc1ccc(S(N)(=O)=O)cc1, the side scatter shift falls from 28.8% to 12.6%.

Compared with Cc1ccc(C(=O)/C=C/Nc2cccc(O)c2)cc1, COc1ccc(/C=N/c2nc3ccccc3n2C)cc1OC is lower in side scatter shift: 35.3% for the first, 10% for the second.

In the case of CC(C)(C)C1CCc2onc(C(=O)Nc3cnn(Cc4ccc(F)cc4)c3)c2C1 (stereo unspecified), the side scatter shift is reported as 25.8%.
